As usually defined, the IC90 is the concentration at which the effect reaches the 90% level.

Structures are written as SMILES. These assays gave more results; the selection is not random.

For this experiment, the target named is T1, Protein RecA (Mycobacterium tuberculosis) (UniProt P9WHJ3).
T1 sequence (whole entry): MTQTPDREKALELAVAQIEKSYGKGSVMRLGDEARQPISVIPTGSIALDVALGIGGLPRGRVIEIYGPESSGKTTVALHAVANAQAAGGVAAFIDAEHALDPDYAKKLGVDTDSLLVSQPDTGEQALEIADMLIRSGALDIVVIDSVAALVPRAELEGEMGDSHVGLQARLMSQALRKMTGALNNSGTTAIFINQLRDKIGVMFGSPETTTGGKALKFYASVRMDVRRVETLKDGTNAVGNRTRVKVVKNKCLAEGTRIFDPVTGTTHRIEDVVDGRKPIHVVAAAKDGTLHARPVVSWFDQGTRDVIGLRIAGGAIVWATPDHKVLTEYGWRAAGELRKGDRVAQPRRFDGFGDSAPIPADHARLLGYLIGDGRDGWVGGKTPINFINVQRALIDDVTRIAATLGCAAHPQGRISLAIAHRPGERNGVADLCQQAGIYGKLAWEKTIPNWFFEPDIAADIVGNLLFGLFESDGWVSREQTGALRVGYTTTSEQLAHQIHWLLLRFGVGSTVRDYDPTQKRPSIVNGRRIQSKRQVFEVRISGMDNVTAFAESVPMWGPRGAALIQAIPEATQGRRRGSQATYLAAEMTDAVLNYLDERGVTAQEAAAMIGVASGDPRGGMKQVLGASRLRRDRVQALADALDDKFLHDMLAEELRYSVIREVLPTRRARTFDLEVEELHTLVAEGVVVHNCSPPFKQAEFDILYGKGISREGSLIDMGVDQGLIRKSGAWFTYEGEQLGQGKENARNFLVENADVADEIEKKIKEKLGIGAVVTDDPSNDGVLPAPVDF
The experiment can be described thus: M. tuberculosis H37Rv growth inhibition, dose response, strain H37Rv (AID 489010).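 Note: whole Mycobacterium tuberculosis cells grown in culture and not purified RecA protein.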 The experiment is classed as functional.
`Cc1nc2c(=O)n(C)c(=O)nc-2n(C)n1`: the concentration for an effect of 90% (IC90) was 4.19 µM (active).

Turning to `CSc1nnc(NC(=O)c2nc(S(=O)(=O)Cc3ccccc3F)ncc2Cl)s1`, the IC90 is > 100 µM (active).

As for `O=C(CCl)N(c1ccc(Cl)cc1)c1c[nH]c2ccccc12`, the 90% effect concentration (IC90) was 4.5 µM (active).

On to `COC(=O)c1sc(-c2ccc(C(C)(C)C)cc2)cc1NC(=O)/C=C/C(=O)O`, for which the IC90 is 42.7 µM (active).

With `CN1C(=O)C(=C2CC(c3ccccc3)N(C(=O)CCl)N2)C(=O)N(C)C1=O` (centres undefined), the IC90 was > 100 µM (active).

Take `O=C1NC(=S)N(C2CCCCC2)C(=O)/C1=C/NNC(=O)c1ccccc1O`: the concentration for an effect of 90% (IC90) is > 100 µM (active).

As to `Cc1nn(-c2ccccc2)c(Cl)c1CN(C(=O)CCl)c1ccc(Cl)cc1`, the IC90 was 8.54 µM (active).

In the case of `Cc1ccc(N(NC(=O)C(O)(c2ccccc2)c2ccccc2)C(=O)CCl)cc1`, the 90% effect concentration (IC90) is 27.4 µM (active).

As to `Cc1cc(C)cc(Cn2ncc(Cl)c(Cl)c2=O)c1`, the concentration for an effect of 90% (IC90) was 25.7 µM (active).

For the compound `O=C(NC1=C(NC2CCS(=O)(=O)C2)C(=O)c2ccccc2C1=O)c1ccccc1` (centres undefined), the IC90 was > 100 µM (active).

In the case of `CC(C)c1nnc(NC(=O)c2nc(S(=O)(=O)Cc3ccc(F)cc3)ncc2Cl)s1`, the IC90 was > 100 µM (active).

Take `Cc1[nH]n(-c2ccccc2)c(=O)c1C(C[N+](=O)[O-])c1ccc(F)cc1` (centres undefined): the 90% effect concentration (IC90) was 32.8 µM (active).

Consider `O=C(NC1CCCCC1)C(c1cccnc1)N(C(=O)CCl)c1cccc(Cl)c1` (centres undefined), for which the IC90 was 28 µM (active).

Consider `COc1cccc(N(C(=O)CCl)C(C(=O)NCCc2ccccc2)c2cccs2)c1` (centres undefined), for which the IC90 was 32 µM (active).

On to `COC(=O)c1c(C)oc2ccc(N(C(=O)c3ccncc3)S(=O)(=O)c3ccc4ccccc4c3)cc12`, for which the IC90 is > 100 µM (active).

Consider `Cc1ccc(C)c(Sc2ccc(NC(=O)CCl)cc2)c1`, for which the IC90 is > 100 µM (active).

Consider `CC(C)(C)c1csc(Sc2ccc([N+](=O)[O-])cn2)n1`, for which the IC90 was > 100 µM (active).

In the case of `Cc1nn(-c2ccccc2)c(Cl)c1CN(C(=O)CCl)c1cccc2ccccc12`, the IC90 was 35.5 µM (active).

For the compound `O=C(CCl)N1c2ccccc2OCC1c1ccccc1` (centres undefined), the IC90 was 4.03 µM (active).

For the compound `CC(=O)n1cc(N(C(=O)CCl)c2ccccc2)c2ccccc21`, the 90% effect concentration (IC90) is 5.8 µM (active).

As to `O=C(Cc1ccccc1)c1c[nH]c(C(=O)C(Cl)(Cl)Cl)c1`, the concentration for an effect of 90% (IC90) was > 100 µM (active).

As to `CC(=O)n1cc(N(C(=O)CCl)c2ccc(C)cc2)c2ccccc21`, the IC90 is 5.03 µM (active).

Turning to `CN(C1=C(NC(=O)c2ccc(Cl)cc2)C(=O)c2ccccc2C1=O)c1ccccc1`, the 90% effect concentration (IC90) was 16.7 µM (active).

For `CC(CCc1ccccc1)NC(=O)COC(=O)c1cc(NS(=O)(=O)c2ccc(Cl)c([N+](=O)[O-])c2)ccc1O` (centres undefined), the 90% effect concentration (IC90) is > 100 µM (active).

Regarding `O=C(NC(N=C(S)Nc1ccc(Cl)cc1Cl)C(Cl)(Cl)Cl)c1cccc([N+](=O)[O-])c1` (centres undefined), the IC90 is 15.2 µM (active).

Regarding `COc1cc2c(cc1OC)-c1c(OC)c(OC)cc3c1C(C2)N(C)CC3` (centres undefined), the IC90 is 40.2 µM (active).

For the compound `Fc1ccc(Oc2nc(-c3ccccc3)nnc2C(F)(F)F)cc1`, the 90% effect concentration (IC90) is > 100 µM (active).

Take `CC(C)(C)C1CCc2sc(C(=O)NNC(=O)CCl)cc2C1` (centres undefined): the concentration for an effect of 90% (IC90) is 33.3 µM (active).

For `Clc1ccc(-n2nnnc2Sc2ncnc3sccc23)cc1`, the IC90 is 9.74 µM (active).

For the compound `Cc1ccc(N(C(=O)CCl)C(C(=O)NC2CCCCC2)c2cccnc2)cc1C` (centres undefined), the 90% effect concentration (IC90) was 30.1 µM (active).

As to `Cc1ccc2c(c1)c1c3n2CCN(C(=O)CCl)C3CCC1` (centres undefined), the IC90 was 8.43 µM (active).

On to `Cc1cc(Br)c2c(c1)/C(=C/C(=O)c1cccs1)C(=O)N2`, for which the IC90 was > 100 µM (active).

Turning to `Cc1cc(C)c(S(=O)(=O)/N=C2\C=C(Nc3ccc(C(=O)O)cc3)C(=O)c3ccccc32)c(C)c1`, the IC90 was > 100 µM (active).

With `CSc1nnc(NC(=O)c2nc(S(=O)(=O)Cc3cccc(C)c3)ncc2Cl)s1`, the 90% effect concentration (IC90) was 44.7 µM (active).

The record behind these values is ChEMBL document CHEMBL1201862, “PubChem BioAssay data set” (2004).
